Activity calls are given as the source filed them. Rule for the calls: active = hit-call score of the fitted dose curve at least 0.9, where 1 is the maximum; inactive = score below 0.9.
How the values were obtained:
[1] = ATG_GLI_CIS: Attagene CIS-FACTORIAL HepG2 Assay for human Zinc Finger Protein GLI1 (AID 2282945); settings: HepG2, Attagene cis-factorial reporter mRNA, GLI element; actives raise or lower the signal
Summary of the method: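 HepG2 cells transiently transfected with cis-promoter multiplexed reporter units report endogenous transcription factor activity. After 24 h chemical exposure, reporter mRNA was quantified by RT-PCR, 6-FAM labelling, HpaI digestion and capillary electrophoresis, with bidirectional fitting against DMSO.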

[2] = ATG_ISRE_CIS: Attagene CIS-FACTORIAL HepG2 Assay for human Interferon Regulatory Factor 1 (IRF1) binding to an Interferon-Stimulated Response Element (ISRE) (AID 2282948); settings: HepG2 ISRE cis-reporter (Attagene), mRNA transcription readout; actives raise or lower the signal
Summary of the method: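 Quantitation relies on labelled RT-PCR fragments separated by capillary electrophoresis. Human HepG2 cells bearing cis-promoter reporter constructs were treated 24 h; DMSO served as baseline for bidirectional fitting.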

[3] = ATG_M_32_CIS: Attagene CIS-FACTORIAL HepG2 Assay for M32 Transcription Factor (Internal Marker) (AID 2282949); settings: HepG2 Attagene cis-factorial M32 reporter, mRNA; actives raise or lower the signal;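 note: background control marker of the multiplexed CIS panel rather than a real target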
Summary of the method: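 Fluorescent capillary electrophoresis peaks of HpaI-digested, FAM-labelled RT-PCR reporter products give the signal. Source: transiently transfected human liver HepG2 cells, 24 h after chemical dosing; bidirectional fitting against DMSO.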

[4] = ATG_M_06_CIS: Attagene CIS-FACTORIAL HepG2 Assay for M06 Transcription Factor (Internal Marker) (AID 2282950); settings: HepG2 Attagene CIS-FACTORIAL M06 internal marker reporter; actives raise or lower the signal
Summary of the method: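 Read-out is fluorescence of labelled reporter cDNA fragments resolved by capillary electrophoresis after RT-PCR. Cells: HepG2 carrying transfected cis-promoter reporter units, treated 24 h. Gain or loss of signal fitted relative to DMSO.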

[5] = target: Hypoxia-inducible factor 1-alpha (Homo sapiens) (UniProt Q16665); experiment: ATG_HIF1a_CIS: Attagene CIS-FACTORIAL HepG2 Assay for human Hypoxia Inducible Factor 1 (HIF1A) (AID 2282951); settings: HepG2 Attagene cis-factorial HIF1a reporter transcription; actives raise or lower the signal
Chain of Hypoxia-inducible factor 1-alpha (Homo sapiens) (Q16665 whole entry, looked up): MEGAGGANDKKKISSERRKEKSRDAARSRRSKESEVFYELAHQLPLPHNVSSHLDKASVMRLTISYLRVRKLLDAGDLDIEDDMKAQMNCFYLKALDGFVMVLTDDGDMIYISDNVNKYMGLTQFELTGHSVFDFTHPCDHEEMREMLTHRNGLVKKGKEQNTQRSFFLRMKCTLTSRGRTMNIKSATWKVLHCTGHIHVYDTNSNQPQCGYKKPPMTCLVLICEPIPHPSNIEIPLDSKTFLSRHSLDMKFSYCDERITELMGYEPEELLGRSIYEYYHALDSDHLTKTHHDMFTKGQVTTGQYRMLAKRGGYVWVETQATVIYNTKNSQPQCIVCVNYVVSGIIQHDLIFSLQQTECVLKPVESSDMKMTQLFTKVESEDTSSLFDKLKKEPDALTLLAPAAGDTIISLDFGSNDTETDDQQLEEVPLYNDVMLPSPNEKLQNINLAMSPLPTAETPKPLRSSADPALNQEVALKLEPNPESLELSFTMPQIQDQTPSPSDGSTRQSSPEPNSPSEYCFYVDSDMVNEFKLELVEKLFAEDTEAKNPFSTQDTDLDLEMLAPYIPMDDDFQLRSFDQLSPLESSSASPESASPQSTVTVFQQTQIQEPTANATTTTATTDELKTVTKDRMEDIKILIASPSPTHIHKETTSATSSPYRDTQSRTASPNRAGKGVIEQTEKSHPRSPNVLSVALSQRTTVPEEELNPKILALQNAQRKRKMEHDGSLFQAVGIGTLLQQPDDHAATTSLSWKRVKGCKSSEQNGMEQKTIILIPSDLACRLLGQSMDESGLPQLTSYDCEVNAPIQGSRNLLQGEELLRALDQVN
Summary of the method: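 Measures endogenous transcription-factor activity through cis-regulated reporter mRNA in HepG2. Cells dosed 24 h; transcripts quantified by RT-PCR with 6-FAM-labelled products separated by capillary electrophoresis; DMSO serves as negative control.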

[6] = target: Hepatocyte nuclear factor 6 (Homo sapiens) (UniProt Q9UBC0); experiment: ATG_HNF6_CIS: Attagene CIS-FACTORIAL HepG2 Assay for human Hepatocyte Nuclear Factor 6 (HNF6) (AID 2282952); settings: HepG2 Attagene cis-factorial HNF6 reporter transcription; actives raise or lower the signal
Chain of Hepatocyte nuclear factor 6 (Homo sapiens) (Q9UBC0 whole entry, looked up): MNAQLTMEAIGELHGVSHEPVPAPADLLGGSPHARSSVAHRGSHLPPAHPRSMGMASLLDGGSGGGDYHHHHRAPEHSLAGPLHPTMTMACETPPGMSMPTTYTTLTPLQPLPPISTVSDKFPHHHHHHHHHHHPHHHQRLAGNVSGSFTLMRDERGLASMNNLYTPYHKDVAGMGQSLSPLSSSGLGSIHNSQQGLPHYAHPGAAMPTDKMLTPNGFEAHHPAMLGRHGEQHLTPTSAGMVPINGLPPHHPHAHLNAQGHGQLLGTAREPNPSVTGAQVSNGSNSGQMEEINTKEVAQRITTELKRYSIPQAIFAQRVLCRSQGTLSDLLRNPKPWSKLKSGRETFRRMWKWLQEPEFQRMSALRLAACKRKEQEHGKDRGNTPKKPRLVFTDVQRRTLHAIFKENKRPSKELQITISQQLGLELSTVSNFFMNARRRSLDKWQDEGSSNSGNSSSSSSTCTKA
Summary of the method: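 HepG2, transient MRTU transfection (cis promoters); 24 h chemical exposure; total RNA → oligo(dT) RT → PCR → 6-FAM labelling → HpaI cut → CE; bidirectional fit vs DMSO.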

[7] = target: Heat shock factor protein 1 (Homo sapiens) (UniProt Q00613); experiment: ATG_HSE_CIS: Attagene CIS-FACTORIAL HepG2 Assay for human Heat Shock Transcription Factor 1 (HSE) (AID 2282953); settings: HepG2 HSE cis-reporter, Attagene RNA transcription; actives raise or lower the signal
Chain of Heat shock factor protein 1 (Homo sapiens) (Q00613 whole entry, looked up): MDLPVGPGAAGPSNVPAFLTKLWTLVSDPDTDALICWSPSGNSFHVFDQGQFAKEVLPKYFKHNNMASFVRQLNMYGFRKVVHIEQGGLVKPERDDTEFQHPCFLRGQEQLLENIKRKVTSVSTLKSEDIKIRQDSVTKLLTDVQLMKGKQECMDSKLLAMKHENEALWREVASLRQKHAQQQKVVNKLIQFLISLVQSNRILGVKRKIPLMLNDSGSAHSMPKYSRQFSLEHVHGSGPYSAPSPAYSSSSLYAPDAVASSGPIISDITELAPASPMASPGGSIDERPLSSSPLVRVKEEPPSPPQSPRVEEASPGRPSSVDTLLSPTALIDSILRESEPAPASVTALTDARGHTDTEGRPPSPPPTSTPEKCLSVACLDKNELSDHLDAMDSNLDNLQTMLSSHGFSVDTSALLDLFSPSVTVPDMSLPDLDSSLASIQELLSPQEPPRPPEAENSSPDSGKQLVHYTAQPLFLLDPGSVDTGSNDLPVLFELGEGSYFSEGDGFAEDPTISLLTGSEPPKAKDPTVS
Summary of the method: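 HepG2, transient MRTU transfection, cis-promoter reporters (endogenous TF activity). 24 h compound. RNA → oligo(dT) RT → PCR → 6-FAM primer extension → HpaI cut → CE. Bidirectional fit vs DMSO.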

[8] = ATG_MRE_CIS: Attagene CIS-FACTORIAL HepG2 Assay for human Metal Responsive Element (MRE) (AID 2282954); settings: HepG2 MRE cis-reporter transcription, Attagene multiplex; actives raise or lower the signal
Summary of the method: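 Step one: transfect HepG2 with cis-regulated reporter units. Step two: dose 24 h. Step three: isolate RNA, RT-PCR, 6-FAM label, HpaI digest, capillary electrophoresis. Fit bidirectionally to DMSO.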

[9] = ATG_PBREM_CIS: Attagene CIS-FACTORIAL HepG2 Assay for human Phenobarbital-responsive Enhancer Module (PBREM) (AID 2282955); settings: HepG2 PBREM cis-reporter, Attagene multiplexed transcription; actives raise or lower the signal
Summary of the method: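 Fluorescence of labelled reporter cDNA fragments, resolved by capillary electrophoresis, gives mRNA induction in transfected HepG2 cells treated for 24 h; DMSO serves as negative control and baseline.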

[10] = target: Paired box protein Pax-6 (Homo sapiens) (UniProt P26367); experiment: ATG_Pax6_CIS: Attagene CIS-FACTORIAL HepG2 Assay for human Paired Box 6 (PAX6) (AID 2282956); settings: HepG2 CIS-FACTORIAL PAX6 reporter transcription, RNA readout; actives raise or lower the signal
Chain of Paired box protein Pax-6 (Homo sapiens) (P26367 whole entry, looked up): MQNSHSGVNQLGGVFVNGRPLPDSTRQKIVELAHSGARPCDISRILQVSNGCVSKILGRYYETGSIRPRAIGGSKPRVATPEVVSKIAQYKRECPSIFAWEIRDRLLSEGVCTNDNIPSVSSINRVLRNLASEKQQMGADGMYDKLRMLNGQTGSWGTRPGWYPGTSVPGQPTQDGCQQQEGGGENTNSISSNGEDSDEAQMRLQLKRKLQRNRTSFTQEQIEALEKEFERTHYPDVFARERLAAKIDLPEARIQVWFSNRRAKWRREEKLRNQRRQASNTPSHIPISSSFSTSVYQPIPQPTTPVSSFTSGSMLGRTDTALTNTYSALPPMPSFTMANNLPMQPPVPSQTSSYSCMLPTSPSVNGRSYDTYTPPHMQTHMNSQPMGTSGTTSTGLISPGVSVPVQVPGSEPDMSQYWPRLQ
Summary of the method: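 After twenty-four hours of chemical exposure, transfected HepG2 cells are harvested for RNA. Cis-promoter reporter transcripts are amplified, fluorescently labelled and sized by capillary electrophoresis, with gain and loss of signal scored against DMSO.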

[11] = ATG_PXRE_CIS: Attagene CIS-FACTORIAL HepG2 Assay for human Pregnane X Receptor Element (PXRE) (AID 2282957); settings: HepG2 Attagene CIS-FACTORIAL PXRE reporter, mRNA; actives raise or lower the signal
Summary of the method: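 Transfect HepG2 with MRTUs (cis promoter elements); dose chemical, incubate 24 h; isolate RNA, RT with oligo(dT), PCR, 6-FAM label, HpaI cut, CE. Gain/loss fit vs DMSO.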

[12] = ATG_PPRE_CIS: Attagene CIS-FACTORIAL HepG2 Assay for human Peroxisome Proliferator-activated Response Element (PPRE) (AID 2282958); settings: HepG2 PPRE cis-element reporter, Attagene transcription factor profiling; actives raise or lower the signal
Summary of the method: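 Cells are first transfected transiently with the multiplexed reporter library, then dosed for 24 h. Total RNA is reverse-transcribed, amplified, fluorescently end-labeled and HpaI-cut before capillary electrophoresis; activity is fitted bidirectionally against DMSO controls.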

[13] = ATG_RORE_CIS: Attagene CIS-FACTORIAL HepG2 Assay for human RAR-related Orphan Receptor Element (RORE) (AID 2282959); settings: HepG2 Attagene cis-factorial RORE reporter, mRNA; actives raise or lower the signal
Summary of the method: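 Cells were HepG2 carrying transfected cis-regulated reporter constructs, dosed for 24 hours. Total RNA was reverse-transcribed and reporter cDNA amplified, fluorescently labeled and sized by capillary electrophoresis. Activity was fitted bidirectionally relative to DMSO.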

[14] = ATG_Sox_CIS: Attagene CIS-FACTORIAL HepG2 Assay for human SRY-box transcription factor (SOX) (AID 2282960); settings: HepG2 Attagene cis-factorial SOX reporter, mRNA; actives raise or lower the signal
Summary of the method: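 Transient MRTU transfection of HepG2; 24 h compound incubation; TriZol RNA, oligo(dT) RT, PCR, 6-FAM primer extension, HpaI cut, CE. Bidirectional fit, DMSO = baseline.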

[15] = target: Transcription factor Sp1 (Homo sapiens) (UniProt P08047); experiment: ATG_Sp1_CIS: Attagene CIS-FACTORIAL HepG2 Assay for human Specificity Protein 1 (Sp1) (AID 2282961); settings: HepG2 Sp1 cis-reporter transcription, actives raise or lower the signal
Chain of Transcription factor Sp1 (Homo sapiens) (P08047 whole entry, looked up): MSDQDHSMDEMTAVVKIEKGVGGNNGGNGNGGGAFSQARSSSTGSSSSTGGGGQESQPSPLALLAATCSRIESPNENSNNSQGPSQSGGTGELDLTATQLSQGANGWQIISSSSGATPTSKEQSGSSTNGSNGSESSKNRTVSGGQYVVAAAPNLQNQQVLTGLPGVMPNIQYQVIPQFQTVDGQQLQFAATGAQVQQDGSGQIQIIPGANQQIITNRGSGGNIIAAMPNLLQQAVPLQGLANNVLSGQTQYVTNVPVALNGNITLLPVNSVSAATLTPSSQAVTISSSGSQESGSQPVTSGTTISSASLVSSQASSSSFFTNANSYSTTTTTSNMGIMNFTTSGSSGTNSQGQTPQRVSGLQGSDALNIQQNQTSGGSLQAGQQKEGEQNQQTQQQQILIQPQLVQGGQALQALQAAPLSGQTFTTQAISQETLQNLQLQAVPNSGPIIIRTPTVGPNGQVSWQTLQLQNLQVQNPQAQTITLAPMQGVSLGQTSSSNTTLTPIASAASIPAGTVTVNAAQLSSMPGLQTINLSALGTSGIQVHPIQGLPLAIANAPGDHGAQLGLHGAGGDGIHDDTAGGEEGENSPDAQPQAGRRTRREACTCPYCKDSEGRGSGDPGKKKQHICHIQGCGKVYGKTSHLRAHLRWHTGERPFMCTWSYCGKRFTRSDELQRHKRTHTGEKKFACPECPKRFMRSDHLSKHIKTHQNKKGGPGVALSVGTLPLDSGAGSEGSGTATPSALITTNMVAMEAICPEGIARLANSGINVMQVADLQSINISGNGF
Summary of the method: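 Endogenous Sp1 activity was gauged in human liver HepG2 cells bearing transfected reporter units under a cis-regulating promoter. After 24 h dosing, reporter mRNA was quantified by RT-PCR with capillary electrophoresis, and activity fitted bidirectionally versus DMSO.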

[16] = target: Signal transducer and activator of transcription 3 (Homo sapiens) (UniProt P40763); experiment: ATG_STAT3_CIS: Attagene CIS-FACTORIAL HepG2 Assay for human Signal Transducer and Activator of Transcription 3 (STAT3) (AID 2282963); settings: HepG2, Attagene cis-factorial STAT3 reporter transcription; actives raise or lower the signal
Chain of Signal transducer and activator of transcription 3 (Homo sapiens) (P40763 whole entry, looked up): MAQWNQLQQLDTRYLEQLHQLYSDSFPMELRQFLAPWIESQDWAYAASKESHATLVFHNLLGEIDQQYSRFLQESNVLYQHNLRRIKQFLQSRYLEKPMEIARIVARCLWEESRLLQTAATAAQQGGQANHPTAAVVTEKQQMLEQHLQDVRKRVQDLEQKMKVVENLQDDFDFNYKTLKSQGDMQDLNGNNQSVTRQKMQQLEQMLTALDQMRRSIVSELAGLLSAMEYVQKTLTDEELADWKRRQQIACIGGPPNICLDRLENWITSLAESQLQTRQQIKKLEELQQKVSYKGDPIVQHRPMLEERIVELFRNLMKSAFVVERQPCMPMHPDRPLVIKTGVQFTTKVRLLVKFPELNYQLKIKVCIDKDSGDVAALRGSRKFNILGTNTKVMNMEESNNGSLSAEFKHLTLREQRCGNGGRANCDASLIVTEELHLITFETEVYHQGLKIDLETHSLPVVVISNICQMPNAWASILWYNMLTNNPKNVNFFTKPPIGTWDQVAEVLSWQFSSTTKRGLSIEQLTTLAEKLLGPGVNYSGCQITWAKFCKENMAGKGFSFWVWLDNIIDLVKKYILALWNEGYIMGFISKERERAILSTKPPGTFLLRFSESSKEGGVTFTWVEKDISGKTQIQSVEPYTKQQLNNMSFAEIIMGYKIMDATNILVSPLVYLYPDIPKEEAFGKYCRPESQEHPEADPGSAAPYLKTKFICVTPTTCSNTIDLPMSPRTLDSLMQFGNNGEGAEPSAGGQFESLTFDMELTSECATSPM
Summary of the method: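 Transcript-level reporter assay. HepG2 transient MRTU transfection, 24 h exposure, fluorescence detection after RT-PCR and CE; DMSO baseline.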

[17] = ATG_TA_CIS: Attagene CIS-FACTORIAL HepG2 Assay for human TA Basal Promoter (AID 2282964); settings: HepG2 Attagene CIS-factorial TA basal promoter reporter; actives raise or lower the signal
Summary of the method: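 Read-out: fluorescent reporter-transcript fragments resolved by capillary electrophoresis after RT-PCR and HpaI digestion. Source: HepG2 cells carrying transiently transfected multi-reporter cis constructs, treated 24 h. Endpoint fitted bidirectionally relative to DMSO.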

[18] = ATG_SREBP_CIS: Attagene CIS-FACTORIAL HepG2 Assay for human Sterol Regulatory Element Binding (SREBP) (AID 2282962); settings: HepG2 Attagene cis-factorial SREBP reporter, mRNA; actives raise or lower the signal
Summary of the method: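 Twenty-four hours after chemical dosing of transfected HepG2 cultures, reporter RNA was converted to cDNA, amplified, end-labelled with 6-FAM and resolved by capillary electrophoresis. Responses were fitted relative to DMSO.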

Measured: AC50

CCNC(=S)NCC
not listed: [18]
inactive: all other assays above

CC(=O)OCC=C(C)CCC=C(C)CCC=C(C)C
active: [1] 164 µM | [2] 147 µM | [7] 72.3 µM | [8] 100 µM | [9] 175 µM | [10] 63.8 µM | [11] 9.61 µM | [13] 164 µM | [14] 162 µM | [17] 100 µM
inactive: [3] | [4] | [5] | [6] | [12] | [15] | [18] | [16]

C=C(C)CCCC(C)CCO (stereo unspecified)
active: [11] 6.72 µM
not listed: [9] | [13]
inactive: all other assays above

CC(O)CNCC(C)O (stereo unspecified)
not listed: [12]
inactive: all other assays above

Nc1cc([N+](=O)[O-])ccc1C(=O)O
active: [7] 75 µM | [8] 71 µM | [11] 64.5 µM
not listed: [13]
inactive: all other assays above

COC(=O)c1cccc(C(=O)OC)c1
not listed: [12] | [16]
inactive: all other assays above

ClCCOCCOCCCl
not listed: [9] | [14]
inactive: all other assays above

CCCCCCCOC(C)=O
active: [11] 31 µM
not listed: [9]
inactive: all other assays above

CC(=O)Oc1c(C)c(C)c2c(c1C)CC[C@@](C)(CCC[C@H](C)CCC[C@H](C)CCCC(C)C)O2
not listed: [13]
inactive: all other assays above

CCCCCCOc1ccc(O)cc1
active: [7] 11.3 µM | [8] 47.7 µM | [10] 33.4 µM | [11] 5.85 µM | [17] 39.2 µM
not listed: [13] | [14]
inactive: all other assays above

CC(=O)OC(C)(C)C1CC=C(C)CC1 (stereo unspecified)
active: [11] 36.9 µM
not listed: [16] | [18]
inactive: all other assays above

CC1=CC[C@@H](C(C)(C)O)CC1
not listed: [9] | [13]
inactive: all other assays above

CCCCOCCOCCOCCO
not listed: [18]
inactive: all other assays above

CCC(C)C1CCCCC1=O (stereo unspecified)
not listed: [12] | [16]
inactive: all other assays above

CC(C)N1C(=O)c2ccccc2C1=O
active: [11] 37.2 µM
not listed: [12] | [14]
inactive: all other assays above

C=CCCCCCCCCC(=O)OCC
not listed: [18]
inactive: all other assays above

CN(C)C(=O)Nc1ccccc1
active: [11] 26.5 µM
not listed: [12] | [13]
inactive: all other assays above

— PubChem BioAssay (EPA / NIEHS)
